# Data: the supplement of paper PMC6522484
# “And” between values parts separate entries of the source, which are not always exact repeats. Identical values can stand only once. ± gives the standard deviation of the averaged measurements.
# Tests used:
# DLD1 [1] = assay: cell viability (CellTiter-Glo) relative to plate median (fraction of plate median); higher = more viable cells; conditions: 5 µM; treatment time 24 h; reporter: 7TFP
# Outline: (§1)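 Stable lentiviral TCF/Wnt firefly luciferase reporters (7TFP or TCF4/Wnt) were present in the colorectal cancer cell lines used. These cells received library compounds at a final 5 µM for 24 h, and parallel plates were read for firefly luciferase or CellTiterGlo luminescence. Each well was normalised to the plate median, and the value reported is the mean of two independent replicates.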
# HCT116 = assay: as above; conditions: 5 µM; treatment time 24 h; reporter: TCF4/Wnt
# Outline: as §1
# SW480 [2] = assay: as above; conditions: 5 µM; treatment time 24 h; reporter: 7TFP
# Outline: as §1
# DLD1 [3] = assay: TCF/Wnt firefly luciferase reporter signal relative to plate median (fraction of plate median); higher = higher Wnt reporter signal; conditions: 5 µM; treatment time 24 h; reporter: 7TFP
# Outline: as §1
# SW480 [4] = assay: as above; conditions: 5 µM; treatment time 24 h; reporter: 7TFP
# Outline: as §1
Structure (SMILES),cell viability (DLD1 [1]),cell viability (HCT116),cell viability (SW480 [2]),TCF/Wnt firefly luciferase reporter signal (DLD1 [3]),TCF/Wnt firefly luciferase reporter signal (SW480 [4])
Cc1ccc(C(=O)c2ccc(CC(=O)O)n2C)cc1,0.981 ± 0.098,1.01 ± 0.023,1 ± 0.053,1.07 ± 0.05,1.06 ± 0.064
O=C(CCBr)N1CCN(C(=O)CCBr)CC1,1.07 ± 0.042,1.035 ± 0.0071,1.025 ± 0.0071,1.03 ± 0.12,1.01 ± 0.019
C[C@@H]1CCC[C@H](C)N1NC(=O)c1ccc(Cl)c(S(N)(=O)=O)c1,1.04 ± 0.068,0.9815 ± 0.00071,0.96 ± 0.0071,0.993 ± 0.0099,0.984 ± 0.052
OCC(S)CS (stereo not given),0.884 ± 0.063,0.956 ± 0.018,0.944 ± 0.032,0.921 ± 0.057,0.936 ± 0.066
CC[C@]1(O)C[C@@H]2CN(CCc3c([nH]c4ccccc34)[C@@](C(=O)OC)(c3cc4c(cc3OC)N(C)[C@H]3[C@@](O)(C(=O)OC)[C@H](OC(C)=O)[C@]5(CC)C=CCN6CC[C@]43[C@@H]65)C2)C1,0.879 ± 0.16,0.477 ± 0.019,1.1 ± 0.035,0.803 ± 0.15,0.867 ± 0.2
COc1cc2c(cc1OC)-c1c(oc3cc(O)cc(O)c3c1=O)CO2,0.988 ± 0.12,0.972 ± 0.096,0.972 ± 0.0042,1.22 ± 0.05,1.03 ± 0.035
CCCOc1ccc2[nH]c(NC(=O)OC)nc2c1,0.979 ± 0.011,1.08 ± 0.2,1.13 ± 0.071,0.959 ± 0.21,0.957 ± 0.035
O=C(O)c1cn(C2CC2)c2cc(N3CCNCC3)c(F)cc2c1=O,0.964 ± 0.037,0.988 ± 0.015,1.03 ± 0.021,1.05 ± 0.078,1.07 ± 0.014
CC[C@H]1C(=O)OC[C@@H]1Cc1cncn1C,0.942 ± 0.097,0.948 ± 0.13,1.015 ± 0.0071,0.89 ± 0.15,0.959 ± 0.019
COc1ccc(-c2coc3cc(O)ccc3c2=O)c(O)c1O,1.02 ± 0.035,0.993 ± 0.038,1.03 ± 0.014,1 ± 0.079,1.09 ± 0.028
CCOc1ccc2ccccc2c1C(=O)N[C@@H]1C(=O)N2[C@@H]1SC(C)(C)[C@@H]2C(=O)O,0.991 ± 0.07,1.035 ± 0.0071,1.06 ± 0.071,1.1 ± 0.26,1.12 ± 0.057
Nc1[nH]cnc2ncnc1-2,1.2,1.1 ± 0.071,1.82 ± 0.028,0.981 ± 0.012,1.65 ± 0.26
COc1c(O)cccc1O,0.99 ± 0.042,0.962 ± 0.17,1.01,1.16 ± 0.05,1.06 ± 0.021
NC(=O)NC(=O)Cc1ccccc1,1.02 ± 0.014,1.16 ± 0.035,1.02 ± 0.037,1.12 ± 0.064,0.94 ± 0.08
COc1cc(O)ccc1C(C)=O,0.941 ± 0.059,0.97 ± 0.015,0.92 ± 0.0071,0.889 ± 0.054,0.97 ± 0.026
O=C(O)P(=O)(O)O,1.06 ± 0.028,0.965 ± 0.05,1 ± 0.011,0.834 ± 0.0092,0.944 ± 0.031
CC(C(=O)O)c1cccc(C(=O)c2ccccc2)c1 (stereo not given),1.14 ± 0.13,0.931 ± 0.035,1.04 ± 0.028,0.9355 ± 0.0064,1.03 ± 0.014
CN(C)[C@@H]1C(O)=C(C(=O)NCN2CCCC2)C(=O)[C@@]2(O)C(O)=C3C(=O)c4c(O)cccc4[C@@](C)(O)[C@H]3C[C@@H]12,1.08 ± 0.13,1.06,1.02 ± 0.014,0.858 ± 0.067,1.04
Nc1ncnc2c1ncn2[C@@H]1O[C@H](CO)[C@@H](O)[C@@H]1O,0.9735 ± 0.0078,1.01 ± 0.021,0.975 ± 0.034,1.08 ± 0.064,1.05 ± 0.05
Nc1ccn([C@@H]2O[C@H](CO)[C@@H](O)[C@@H]2O)c(=O)n1,0.987 ± 0.018,0.849 ± 0.092,1.1 ± 0.064,1.08 ± 0.11,0.968 ± 0.14
NC[C@H]1O[C@H](O[C@H]2[C@H](O[C@@H]3O[C@H](CO)[C@@H](O)[C@H]3O)[C@@H](O)[C@H](N)C[C@@H]2N)[C@H](N)[C@@H](O)[C@@H]1O,0.955 ± 0.018,0.996 ± 0.0014,0.962 ± 0.0014,1.04 ± 0.057,0.994 ± 0.023
CCN(CC)CCOC(=O)C(Cc1cccc2ccccc12)CC1CCCO1 (stereo not given),1.095 ± 0.0071,1.02 ± 0.034,1.02 ± 0.033,0.874 ± 0.072,1.22 ± 0.37
CC(=O)[C@H]1CC[C@H]2[C@@H]3C[C@H](C)C4=CC(=O)CC[C@]4(C)[C@H]3[C@@H](O)C[C@]12C,0.979 ± 0.12,0.981 ± 0.042,0.958 ± 0.029,1.01 ± 0.069,1 ± 0.022
O=C(O)c1cc(=O)c2cccc(O)c2[nH]1,0.932 ± 0.077,1.07 ± 0.1,0.946 ± 0.016,1.19 ± 0.014,1.15 ± 0.021
O=C(Oc1cc(OC(=O)c2ccccc2)c2c(c1)O[C@H](c1ccc(OC(=O)c3ccccc3)c(OC(=O)c3ccccc3)c1)[C@@H](OC(=O)c1ccccc1)C2)c1ccccc1,1.04 ± 0.059,1.065 ± 0.0071,1.06 ± 0.071,0.978 ± 0.046,0.972 ± 0.016
Cc1ccc(Cl)c(Nc2ccccc2C(=O)O)c1Cl,1.04 ± 0.067,1.06 ± 0.086,1 ± 0.052,1.04 ± 0.021,1.05 ± 0.064
N[C@@H](CC(=O)N1CCn2c(nnc2C(F)(F)F)C1)Cc1cc(F)c(F)cc1F,1.09 ± 0.042,0.997 ± 0.061,0.963 ± 0.041,0.95 ± 0.069,0.935 ± 0.081
CN(C)CC[C@@H](c1ccc(Cl)cc1)c1ccccn1,1.01 and 0.901,0.96 and 1.04,0.968 and 1.01,0.862 and 1.08,0.778 and 1.05
O=C(COc1ccc(Cl)cc1)N1CCN(Cc2ccc3c(c2)OCO3)CC1,0.9755 ± 0.0064,0.893 ± 0.03,1.035 ± 0.0071,0.865 ± 0.18,0.921 ± 0.018
CC(=O)O[C@H]1CC[C@@]2(C)[C@H](CC[C@@H]3[C@@H]2CC[C@]2(C)[C@@H]4[C@H](C[C@@H]32)O[C@]2(CC[C@@H](C)CO2)[C@H]4C)C1,1.01 ± 0.028,0.979 ± 0.1,0.977 ± 0.0014,0.836 ± 0.043,0.941 ± 0.083
